Screening results (PubChem)
Sm TGR block: S. mansoni TGR enzyme inhibition | Q962Y6 | purified TGR, DTNB reduction, TNB absorbance 405 nm | Potency, µM (top dose mostly 114 µM), most hits filed as inhibitors | 3% of 360,000 active; further: nearly all actives have a fitted effect of over 60% in size
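TGR 20 nM + NADPH 100 uM (dispensed conc.), cpd preinc 15 min RT; start with NADPH (500 uM addition) then DTNB (15 mM addition). Kinetic TNB absorbance, 405 nm filter. Four-parameter Hill fit across titration.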
Shiga inhibitor: blocks Shiga toxin action in Vero cells; Vero cells, Shiga toxin protein synthesis inhibition reporter; inhibition, % at 38.7 µM; 9.2% of 290,000 active; in the data active means inhibition mostly above about 28%, no sharp cut-off; inactive means mostly below about 43%
NS1 function inh: blocks influenza NS1 protein function. Potency, µM (series often up to 46.1 µM). 0.4% of 270,000 active; calls by dose curve; further: actives are rising curves; nearly all actives have a fitted effect of over 50% in size
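S. cerevisiae expressing influenza A NS1, grown in glucose, washed, then diluted 1:100 into pH 6.0 -URA galactose medium with 23 nl compound. Growth recovery read as OD600; NS1-free strain serves as control.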
Pf growth 96h: P. falciparum growth inhibition at 96 hour, primary screen for plastid delayed-death inhibitors. P. falciparum luciferase reporter growth, 96 h. 6.9% of 320,000 active. Potency, µM (series often up to 28.7 µM), actives largely listed as inhibitors. AID 504834
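Two-generation exposure (96 h) targets delayed-death phenotype. Reporter parasites carrying integrated firefly luciferase, in red cells at 2% hematocrit and 0.05% parasitemia final, kept at 37 C, 5% CO2; luminescence loss indicates inhibition.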
Cycloheximide cs: counter-screen for Shiga toxin inhibitors: cycloheximide protein synthesis inhibition. cell reporter, cycloheximide protein synthesis inhibition counterscreen. max response, %. 12% of 300,000 active. AID 2314; in the data active means max response mostly above about 13%, no sharp cut-off; inactive means mostly below about 14%; further: read at 38.3 µM for the half of the compounds with a filed dose
Pf growth 48h: inhibits P. falciparum growth in the first generation, 48 h; P. falciparum luciferase growth in erythrocytes, 48 h; Potency, µM (doses to about 28.7 µM), hits mostly inhibitors; 5.9% of 310,000 active
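Here the parasites carry a stable luciferase gene and grow inside erythrocytes in Albumax-based RPMI medium with compound for one erythrocytic cycle. Activity is scored as loss of luminescent signal.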
A number is an active result; 0 = inactive; ? = inconclusive; - = not tested or not shown. Compounds with a hit are over-represented: about 21% of the library has one in this group of screens. Unless noted, the call rests on the fitted dose curve; in most records, active means well fitted curve in the direction sought with a large enough effect; inconclusive means small, poorly fitted or top-dose-only effect, or another doubt; inactive means no such curve, though single readings can be large; an effect the other way counts as inactive or inconclusive.

SMILES | Sm TGR block | Shiga inhibitor | NS1 function inh | Pf growth 96h | Cycloheximide cs | Pf growth 48h
Cc1cccc(OCC(=O)Nc2nc(-c3ccncc3)cs2)c1 | 0 | - | - | 0 | - | 0
Cc1ccccc1Cn1c(=O)n(Cc2ccc3c(c2)OCO3)c(=O)c2oc3ccccc3c21 | 0 | - | - | - | - | -
Cc1cc(C)n(-c2nc3ccccc3nc2Nc2cccc(C(=O)NCCc3ccccc3)c2)n1 | 0 | - | - | - | - | -
CCc1noc(C)c1C(=O)Nc1nc(-c2ccc(OC)c(OC)c2)cs1 | 0 | - | - | 10µM | - | ?
COc1ccc(CC2(CO)CCN(Cc3cccc4nccnc34)CC2)cc1 | 0 | 0 | 0 | ? | 0 | 0
COc1ccc(Nc2nc(C)nc(N)c2S(=O)(=O)c2ccccc2)cc1 | 0 | - | - | - | - | -
Cc1ccc(OCCn2cc(/C=C(\C#N)C(=O)NCC3CCCO3)c3ccccc32)cc1C (stereo not drawn) | 0 | 0 | 0 | ? | 0 | ?
O=C(Cc1ccc(-c2ccccc2)cc1)NNC(=S)NCc1ccco1 | 0 | 56.0 | - | ? | 0 | 0
CCOc1ccc(C(=O)CC(Sc2ccc(C)cc2)C(=O)O)cc1 (stereo not drawn) | 3.2µM | 0 | 0 | 0 | 0 | 0
Cc1ccc(CNS(=O)(=O)NCc2ccccc2)cc1 | 0 | 0 | 0 | 0 | 0 | -
O=C(Oc1ccccc1)c1cccc2cccc(C(=O)Oc3ccccc3)c12 | 0 | 0 | 0 | 10µM | 0 | ?
COc1cc2ccccc2cc1C(=O)Nc1ccc(Cl)cn1 | 0 | - | 0 | 0 | 16 | 0
O=C(c1ccc(NS(=O)(=O)c2ccc3[nH]c(=O)[nH]c3c2)cc1)N1CCN(c2ccccc2)CC1 | 0 | - | - | 0 | - | ?
COc1ccc(/C=N/OCc2nc3c4c(ncn3n2)Oc2ccc3ccccc3c2C4c2ccccc2)cc1 (stereo not drawn) | 0 | 0 | ? | 0 | 0 | ?
Cc1nc(-c2ccc3c(c2)OCCO3)cs1 | 0 | 169 | - | 0 | 44 | 0
O=C(CCc1nnc2n(Cc3ccccc3Cl)c(=O)c3ccccc3n12)Nc1ccc(F)cc1 | 0 | - | - | - | - | -
CCOc1ccc(CCNC(=O)c2ccc(C)c(-n3cnc4cccnc43)c2)cc1 | 0 | - | - | - | - | -
COc1ccc([C@@H]2[C@@H]3C(=O)N(C(C)(C)C)C(=O)[C@@H]3[C@]3(C)C(=O)N(c4cccc(Cl)c4)C(=O)N23)cc1 | 0 | - | - | 0 | - | ?
CCCN1C(=O)C(Cc2nc3ccccc3c(=O)n2-c2cccc(C)c2)c2ccccc21 (stereo not drawn) | 0 | - | - | - | - | -
O=C(C1CCCN(c2ncnc3c2nc2n3CCCCC2)C1)N1CCN(c2ccc(F)cc2)CC1 (stereo not drawn) | 0 | 0 | 0 | ? | 0 | 9.3µM
CC(C)n1cnc2cc(NCc3ccccn3)ccc21 | 0 | 70.0 | 0 | - | 71.9 | 0
CC(C)(C)NCC(O)COc1cccc2c1CCC(=O)N2 (stereo not drawn) | 0 | - | - | 0 | - | 0
COc1cccc(C(C(=O)NC2CCCCC2)N(C(=O)Cc2cccs2)c2ccc(-n3cnnn3)c(OC)c2)c1 (stereo not drawn) | 0 | 0 | 0 | 0 | 0 | 10.4µM
Cc1nc2ccc(NC(=O)c3ccccc3)cc2s1 | - | 108 | 0 | 0 | 30 | 0
COc1ccc(-n2c(CC3C(=O)N(C)c4ccc(C)cc43)nc3ccccc3c2=O)cc1 (stereo not drawn) | 0 | - | - | - | - | -
SMILES | Sm TGR block | Shiga inhibitor | NS1 function inh | Pf growth 96h | Cycloheximide cs | Pf growth 48h
COc1ccccc1/C=C1\SC(=S)N(CCC(=O)NCCCn2ccnc2)C1=O | 0 | 0 | 0 | ? | 0 | ?
COc1cccc(NC(=O)Cn2c(=O)n(CC(=O)NCCc3ccccc3)c(=O)c3sccc32)c1 | 0 | - | - | - | - | -
COCCNC(=S)N1CCN(C(c2ccccc2)c2ccccc2)CC1 | 0 | 0 | 0 | ? | 0 | 0
CCn1c(CNC(=O)c2ccccc2Br)nnc1SCC(=O)Nc1nncs1 | 0 | 0 | 0 | ? | 0 | 0
CCc1nnc(NS(=O)(=O)c2ccc(Nc3ccc4nonc4c3[N+](=O)[O-])cc2)s1 | 0 | 0 | 0 | ? | 0 | 0
COc1ccc(C)cc1NC(=O)NNC(=O)C(C)Oc1ccc(F)cc1Cl (stereo not drawn) | 0 | 0 | 0 | 0 | 0 | ?
CC(=O)N1c2ccc(S(=O)(=O)N3CCOCC3)cc2CC1C (stereo not drawn) | 0 | 0 | 0 | ? | 0 | 0
O=C(c1ccoc1)N1CCC2(CC1)Oc1ccc(F)cc1C(=O)C21CC(c2ccc(Cl)cc2)=NO1 (stereo not drawn) | 0 | 0 | 0 | 0 | 0 | ?
COc1ccc(C(=O)Nc2ccc(-c3cn4ccsc4n3)cc2)cc1S(=O)(=O)N1CCOCC1 | 0 | 0 | 0 | 0.33µM | 0 | ?
CC(=O)NCCc1c[nH]c2ccccc12 | 0 | 0 | 0 | 0 | 0 | 0
O=C(CCNS(=O)(=O)c1cccc2nsnc12)N1CCc2ccccc21 | 0 | 0 | 0 | 0 | 0 | -
O=C(O/N=C1\CCCc2ccccc21)c1cccc(Cl)c1 | 0 | 0 | 0 | 0 | 13.3 | 0
CCCCS(=O)(=O)N1C2=NC(C(=O)OC)=C(C(=O)OC)[C@@H]3N(C)c4ccc(OC)cc4[C@]23C[C@H]1C(=O)OC | 0 | 0 | 0 | ? | 0 | 10.4µM
O=C(Cc1ccc(F)cc1)Nc1ccc(Cl)cn1 | 0 | 0 | 0 | 0 | 26 | 0
Cc1noc2ncc(C(=O)c3cc(F)ccc3O)cc12 | 0 | 0 | 0 | 8.3µM | 0 | -
CC(=N\O)/C(CN(C)C)=N/O | 0 | 0 | ? | 10.4µM | 0 | 0
COc1ccccc1NC(=O)c1ccc2c(c1)N(CC#N)C(=O)C(C)(C)O2 | 0 | 0 | 0 | 11.7µM | 0 | 0
CCOC(=O)C1=C(CN2CCN(C(=O)c3ccco3)CC2)NC(=O)NC1c1ccc(Cl)cc1 (stereo not drawn) | 0 | 0 | 0 | ? | 0 | 3.7µM
Cc1cccc(N2CCN(C(=O)Cn3ncc4c3-c3ccccc3OC4)CC2)c1C | 0 | - | - | - | - | -
O=c1c(Cl)c(Cl)cnn1Cc1nnc(-c2ccccc2Br)o1 | 6.3µM | 0 | - | 0 | 0 | 0
CC(C)n1cnc2c(Nc3ccc(F)c(Cl)c3)nc(NCCO)nc21 | 0 | 0 | 0 | ? | 0 | 0
COc1cccc(-n2c(=O)c3sc4ccccc4c3n(CC(=O)Nc3cccc(Cl)c3)c2=O)c1 | 0 | - | - | - | - | -
CSc1ccc(-c2sc(Nc3cccc4ccccc34)n[n+]2-c2ccccc2)cc1 | 0 | 17.0 | 0 | ? | 21.6 | ?
N#CC(C#N)=C1C(=O)N(CCN2CCOCC2)c2ccccc21 | 3.5µM | 0 | 0 | 0 | 0 | 0
COc1ccc(-n2c(Cc3cccn3C)nnc2SCC(=O)Nc2cc(Cl)ccc2OC)cc1 | 0 | 0 | 0 | ? | 0 | 10.4µM
SMILES | Sm TGR block | Shiga inhibitor | NS1 function inh | Pf growth 96h | Cycloheximide cs | Pf growth 48h
Cc1cccc(N(C)S(=O)(=O)c2cc3[nH]c(=O)c(=O)[nH]c3cc2C)c1 | 0 | - | - | - | - | -
Cc1cc(C)n(-c2nc3cc(Cl)ccc3nc2Nc2ccc(CC(=O)O)cc2)n1 | 0 | - | - | - | - | -
CC(C)CN1C(=O)c2ccc(C(=O)Nc3ccccc3C(=O)O)cc2C1=O | 0 | 71 | 0 | 0 | 55 | 0
O=C(COC(=O)/C=C/c1cccc(Br)c1)NC1CCCCCC1 | 0 | - | - | 0 | - | 0
O=C(N/N=C/c1ccccc1O)C(=O)Nc1ccccn1 | 0 | 77 | - | ? | 24 | ?
Cc1ccc(-c2noc(CCCC(=O)NCc3ccco3)n2)cc1 | 0 | - | - | - | - | -
COc1ccc(OC)c(NC(=O)CSC2=Nc3ccccc3C3=NC(CCC(=O)NCc4ccccc4)C(=O)N23)c1 (stereo not drawn) | 0 | - | - | - | - | -
Clc1ccc(OCCN2CCOCC2)cc1Cl | 0 | 70 | 0 | 0 | 0 | -
